The panel holds about 83,000 compounds, 20% with a hit somewhere; the sample as a whole holds those more often.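 Growth was measured after 48 h exposure to one concentration of compound in 96-well plates. Values under 10 count as active.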 Activity calls are given as the source filed them.

For this test, the system named is MALME-3M melanoma. The test is described as follows: NCI-60 one-dose screen, 48 h (100 = growth as untreated, 0 = no growth, -100 = all killed). The following applies: 10 µM unless noted.
For `CC(=O)c1c(C)[nH]c(-c2nc3ccc(N4CCN(C)CC4)cc3[nH]2)c1-c1ccc(N(C)C)cc1`, the growth is 26.7% (inactive).

Consider `CC(=O)c1c(C)[nH]c(-c2nc3ccc(N4CCN(C)CC4)cc3[nH]2)c1-c1ccc(OCC2CCOCC2)cc1`, for which the growth was 20.7% (inactive).

As for `CC/C=C\C[C@H]1CC=C2C(=O)C=C[C@@H]2CC=CCCCC(=O)O[C@@H](CCCCC)CC=C2C(=O)C=C[C@@H]2CC=CCCCC(=O)O[C@@H](CCCCC)CC=C2C(=O)C=C[C@@H]2CC=CCCCC(=O)O[C@@H](CCCCC)CC=C2C(=O)C=C[C@@H]2CC=CCCCC(=O)O1`, the growth is 26.2% [7.9 µM] (inactive).

Turning to `O=C1c2cccc3cccc(c23)C(=O)N1CC#Cc1ccc2c3c(cccc13)C(=O)N(CCN1CCNCC1)C2=O`, the growth is -45% (active).

With `COc1ccc(NC(=O)c2ccc3c(c2)nc(-c2cc4ccccc4[nH]c2=O)n3-c2cc(C(C)(C)C)[nH]n2)cc1`, the growth is 101% (inactive).

For `CC(=O)NC1=C(C#N)C(c2ccccc2Cl)c2c(ccc3ccccc23)O1` (stereo not drawn), the growth is 48.4% (inactive).

`CC(C)(C)c1[nH]nc2c1C(c1cc3ccccc3[nH]c1=O)Nc1cc(C(=O)OCc3ccccc3)ccc1N2` (stereo not drawn): the growth was 58.7% (inactive).

For the molecule `CC1(C)C=CC[C@]2(C)[C@H]3CC[C@@H]4[C@H]5[C@H](C(=O)/C=C/c6cccnc6)CC[C@]5(CO)CC[C@@]4(C)[C@]3(C)CC[C@@H]12`, the growth is -85% (active).

As to `CC1(C)[C@@H](O)CC[C@]2(C)[C@H]3CC[C@@H]4[C@H]5[C@H](C(=O)/C=C/c6ccc(C(F)(F)F)cc6)CC[C@]5(CO)CC[C@@]4(C)[C@]3(C)CC[C@@H]12`, the growth is 8.37% (active).

As to `N=C(N)c1ccc(S(N)(=O)=O)cc1`, the growth is 87.6% (inactive).

Turning to `C=C(C)[C@@H]1CC[C@]2(C(=O)OC)CC[C@]3(C)[C@H](CC[C@@H]4[C@@](C)(CC/C(N)=N/O)[C@H](C(=C)C)CC[C@]43C)[C@@H]12`, the growth is 98.2% (inactive).

For `COc1ccc(-c2nc3c(c(C)nn3-c3ccc(F)cc3)c(=O)[nH]2)cc1`, the growth is 75.3% (inactive).

Turning to `CC1(C)C(=O)/C(=C\c2ccco2)C[C@]2(C)[C@H]3CC[C@@H]4[C@@H](C(=O)/C=C/c5ccco5)CC[C@@]4(C)[C@]3(C)CC[C@@H]12`, the growth was 1.28% (active).

In the case of `CC1(C)CC[C@]2(C(=O)Nc3ccccn3)CC[C@]3(C)C(=CC[C@@H]4[C@@]5(C)C/C(=C/c6ccncc6)C(=O)C(C)(C)[C@@H]5CC[C@]43C)[C@@H]2C1`, the growth is -2.79% (active).

Take `Cc1csc(-c2ccc3c(c2)COC3(CCCN(C)C)c2ccc(F)cc2)c1` (stereo not drawn): the growth was -71.9% (active).

Turning to `Cc1nc([P+](c2ccccc2)(c2ccccc2)c2ccccc2)c(Sc2sc(-c3ccccc3)nc2[P+](c2ccccc2)(c2ccccc2)c2ccccc2)o1`, the growth is 6.38% (active).

`O=C(O[C@@H]1Cc2c(O)cc(O)cc2O[C@@H]1c1cc(O)c(O)c(O)c1)c1cc(O)c2c(c1)OCO2`: the growth is 108% (inactive).

Consider `Fc1ccc2c(c1)c(-c1nc(-c3c[nH]c4ncccc34)cs1)cn2CCCN1CCCCC1`, for which the growth is 49.8% (inactive).

In the case of `O=P(O)(c1ccccc1)c1ccccc1I`, the growth was 87.5% (inactive).

Consider `COc1ccc(/C=C(\C#N)c2cc3ccccc3n2S(C)(=O)=O)cc1`, for which the growth is 66.5% (inactive).

For `CN1CCN(CCOc2ccc(-c3cnc4c(-c5cccc(F)c5)cnn4c3)cc2)CC1`, the growth was 60.6% (inactive).

Consider `Cc1ccc2oc(=O)cc(-c3sc(N4CCCCC4)nc3-c3ccccc3)c2c1`, for which the growth was 86% (inactive).

For the molecule `Cc1ccnc2c(OCc3ccccc3)cccc12`, the growth is 84.4% (inactive).

Regarding `N#CC1=C(N)Oc2ccc3ccccc3c2C1c1ccccc1` (stereo not drawn), the growth is 42.3% (inactive).

For `CN(C)CCCCC(C(=O)CBr)(c1ccccc1)c1ccccc1`, the growth is -55.9% (active).

With `CC(=O)O[C@H]1CC[C@]2(C)[C@H]3CC=C4[C@@H]5[C@H](C)[C@@H](C)CC[C@]5(C(=O)NCCNCCNCCN)CC[C@@]4(C)[C@]3(C)CC[C@H]2C1(C)C`, the growth is 59.3% (inactive).

For the molecule `Cc1ccc(S(=O)(=O)Nc2ccc(-c3cc(-c4cccc(F)c4)c(C#N)c(N)n3)cc2)cc1`, the growth was 44.4% (inactive).

For the molecule `O=C1/C(=C\c2ccc(Br)o2)SC(=S)N1CCc1ccc(O)cc1`, the growth was 69% (inactive).

Consider `CN(C)c1ccc(-c2ccc(-c3ccc(C(=N)N)c(F)c3)s2)cc1`, for which the growth was 71.3% (inactive).

For `Cc1ccc(S(=O)(=O)Nc2ccc(-c3cc(-c4cccc(F)c4)c(C#N)c(=O)[nH]3)cc2)cc1`, the growth is 92.6% (inactive).

`O=C1CN(c2ccccc2)C(=O)C1C(=O)Nc1ccc(Cl)c(Cl)c1` (stereo not drawn): the growth was -11.7% [100 µM] (active).

Regarding `CN(C)CCCC1(c2ccc(F)cc2)OCc2cc(-c3ccc(C(F)(F)F)nc3)ccc21` (stereo not drawn), the growth is 34.9% (inactive).

For `Fc1ccc(Nc2nnc(-c3ccc(Cl)cc3)o2)cc1`, the growth was 95.6% (inactive).

As to `C=C(C)[C@@H]1CC[C@]2(/C=N/Nc3ccncc3)CC[C@]3(C)[C@H](CC[C@@H]4[C@@]5(C)CCCNC(C)(C)[C@@H]5CC[C@]43C)[C@@H]12`, the growth is 80.3% (inactive).

For `O=C1c2ccccc2NC(c2cn(-c3ccccc3)nc2-c2cccs2)N1Cc1ccccc1` (stereo not drawn), the growth was 109% (inactive).

With `Cc1cccc(C)c1NCc1nc(-c2ccccc2)n[nH]1`, the growth is 98.6% (inactive).

As for `NC(N)=N/N=C/c1ccc(-c2ccc(-c3ccc(Cl)cn3)s2)cc1`, the growth is 101% (inactive).

In the case of `CCOC(=O)C1OC1(c1ccccc1)c1ccccc1` (stereo not drawn), the growth was 110% (inactive).

These data come from PubChem BioAssay (NCI).
